Assay results as given in PubChem BioAssay AID463173 (ICCB-Longwood Screening Facility, Harvard Medical School, 2010).
Hit rate of the full screen: of about 52,000 compounds, about 4,300 (8.3%) were called active. Shown is part of a subset that was picked to be rich in actives. Unmarked numbers belong to inactive results. Rule as the data show it: active = survival mostly below about 52% (no sharp cut-off); inactive = mostly above about 56%.

The compounds below were run on DeltatarO mutant (assay: S. aureus survival, RN4220 and DeltatarO strains – OD600, teichoic acid synthesis inhibitors, primary screen (AID 463173)). Settings: S. aureus RN4220 wild type/DeltatarO growth, OD600, 18 h, active compounds read low, screened at 18.75 µg/mL (by protocol).

SMILES	survival
O=S(=O)(c1ccccc1)c1nc(-c2cccs2)oc1N1CCCCC1	116%
Cc1cccc(-n2c(=O)c3c(c4cc(C)ccc4n3C)n(CC(=O)Nc3ccc(C)cc3C)c2=O)c1	69%
CCOc1ccc(NC(=O)Cn2cc(C(=O)c3ccccc3)c(=O)c3cc4c(cc32)OCCO4)cc1	73%
Cc1ccc(CCNC(=O)CCSCc2ccccc2Cl)cc1	20% (active)
CC(=O)c1ccc(NC(=O)c2nc(-c3ccccc3)n(-c3ccccc3Cl)n2)cc1	64%
COc1ccc(-n2c(SCC(=O)N3CCc4ccccc43)nc3c([nH]c4ccccc43)c2=O)cc1	92%
CC(=O)N1CCCc2cc(S(=O)(=O)NCc3cccc(C)c3)ccc21	78%
CCN(CC)Cn1nc(-c2ccccc2Cl)oc1=S	77%
CCCCN(C)S(=O)(=O)c1cc(-c2cc(C)no2)ccc1C	84%
CCS(=O)(=O)N1CCc2cc(C(=O)NCc3ccccc3)ccc21	68%
O=C(NCCn1ccc2ccccc21)c1ccc(Cl)cc1	87%
Cc1ccc(C)c(CN2C(=O)c3ccccc3Sc3ccc(C(=O)NC4CCCC4)cc32)c1	128%
Oc1c(C(c2ccccc2)N2CCCC2)sc2nc(-c3ccco3)nn12 (configuration not stated)	0% (active)
CCc1cccc(C)c1NC(=O)CN1CCCN(Cc2ccc(C)cc2)S1(=O)=O	8% (active)
CCN(CC)S(=O)(=O)c1nnc(NC(=O)c2ccc(Br)cc2)s1	44% (active)
Cc1ccc(C2C=C(c3ccc(F)cc3)Nc3nc(CCCO)nn32)cc1 (configuration not stated)	53%
Cc1cc(C)cc(N2C(=O)CS(=O)(=O)C23C(=O)N(Cc2ccccc2)c2ccccc23)c1 (configuration not stated)	82%
Fc1ccc(C(NCCc2ccc(Cl)cc2)c2nnc(-c3ccccc3Cl)o2)cc1 (configuration not stated)	26% (active)
CCc1ccc2oc(C(=O)Nc3cc(C)ccc3C)cc(=O)c2c1	52%

SMILES	survival
Cc1nc(N)c(S(=O)(=O)c2ccccc2)c(Nc2ccc(Br)cc2)n1	87%
Cc1ccc(OCC(=O)OC2=C(C(=O)c3ccccc3)N(C)S(=O)(=O)c3ccccc32)cc1	82%
CCOc1ccc(Oc2nc(NCC(C)C)nc(N3CCOCC3)n2)nn1	79%
Cc1ccc(-c2nc3cc(Cl)ccc3o2)cc1NC(=O)c1cc2ccccc2o1	43% (active)
CCn1nnc2cc(C(=O)Nc3ccc(C)c(Cl)c3)ccc21	54%
CCOc1ccccc1CNC(=O)CCCN1C(=O)COc2ccc(C)cc21	93%
COc1ccc(Cl)cc1NC(=O)CCS(=O)(=O)c1nc(-c2cccs2)cc(C(F)(F)F)n1	63%
Cc1ccc(S(=O)(=O)NCCc2nnc3ccc(SCC(=O)Nc4ccc(F)cc4F)nn23)cc1	88%
CCOc1ccc(OCC)c(NS(=O)(=O)c2ccc3[nH]c(=O)ccc3c2)c1	8% (active)
CCOC(=O)c1sc(NC(=O)/C=C/c2ccc(C(C)C)cc2)c(C(=O)OCC)c1C	52%
CCc1ccc(NC(=O)c2ccc3oc(=O)n(Cc4ccccc4)c3c2)cc1	6% (active)
CCCCc1cc(=O)oc2cc(C)c3c(C(C)(C)C)coc3c12	102%
Cc1cc(C)cc(NC(=O)C2CCCN2S(=O)(=O)c2ccc3nc(-c4ccccc4)[nH]c3c2)c1 (configuration not stated)	38% (active)
CCCCC(=O)Nc1nnc(S(=O)(=O)N(C)Cc2ccccc2)s1	91%
Cc1ccc(S(=O)(=O)Nc2nc3c(s2)C(=O)CC(C)(C)C3)cc1	91%
CCc1ccc(-c2nc(CS(=O)CC(=O)NCCc3ccc(Cl)cc3)c(C)o2)cc1 (configuration not stated)	91%
COc1ccc(OCC(=O)Nc2nnc(S(=O)(=O)N3CCCCCC3)s2)cc1	76%
Cc1cc(C)cc(NC(=O)CCCn2c(=O)c3cccn3c3ccccc32)c1	59%
Cc1cc(N2CCN(c3ccc(F)cc3)CC2)n2cnnc2n1	79%

SMILES	survival
CN(c1ccccc1)S(=O)(=O)c1nnc(NC(=O)C2CCCCC2)s1	65%
Cc1[nH]c2ccc(F)cc2c1CCNC(=O)c1cc2cc(Cl)ccc2oc1=O	52%
Cc1ccc(CNC(=O)Nc2cc(C(=O)NCc3ccc(C(C)C)cc3)ccc2N2CCCC2)cc1	79%
Cc1cccc(-c2noc(-c3cccnc3NCc3ccco3)n2)c1	44% (active)
COC(=O)c1cccc2c1NC(c1cccnc1)C1CC=CC21 (configuration not stated)	101%
COc1ccc2c(c1)CCc1c(C(=O)Nc3c(C)nn(Cc4ccc(Cl)c(Cl)c4)c3C)noc1-2	153%
COc1cc(CN(C(=O)Nc2cccc(Cl)c2)c2ccccn2)cc(OC)c1OC	68%
Cc1cccc(OCCn2nnc3sc4c(c3c2=O)CCCC4)c1	65%
Cc1nc(C)c(CCNS(=O)(=O)c2ccc(C)c(C)c2)s1	97%
COc1ccc(C(=O)NCCn2cc(SCc3ccc(C(F)(F)F)cc3)c3ccccc32)cc1OC	72%
COc1ccc(OC(C)C(=O)NCc2nc(-c3cccc(C)c3)no2)cc1 (configuration not stated)	61%
Cc1ccc(Cl)cc1N1CCN(CCCNc2ncnc3onc(-c4ccc(F)cc4)c23)CC1	80%
Cc1ccc(-n2c(=O)[nH]c3sc4c(c3c2=O)CCCC4)cc1	133%
COc1cccc(C(=O)N2c3cc(C)ccc3C(C)(c3ccccc3)CC2(C)C)c1 (configuration not stated)	1% (active)
Cc1ccc(S(=O)(=O)NCC(c2ccc(N(C)C)cc2)N2CCc3ccccc32)cc1C (configuration not stated)	131%
CCOC(=O)Cn1c(=O)n(C2CCCCC2)c2nc(-c3ccc(C(C)C)cc3)nc(C(N)=O)c21	61%
Cc1cc(C)c2c(=O)cc(C(=O)Nc3sc4c(c3C(=O)NCc3cccnc3)CCCC4)oc2c1	68%
O=C(NCCN1CCCCC1)Nc1c[nH]c2c(Cl)cccc2c1=O	102%
CN(C)c1ccc(CNC(=O)C2CCCN(S(=O)(=O)c3ccc4c(ccn4C)c3)C2)cc1 (configuration not stated)	83%
